Drawing on PubChem BioAssay (Tox21), this text covers Potency for 18 compounds.

Records with an inconclusive call do not appear. Calls of active or inactive are those of the source. Unless noted, the call rests on the fitted dose curve; in most records, active means well fitted curve in the direction sought with a large enough effect in the repeat runs; inconclusive means weak or mixed curves; inactive means no such curve, though single readings can be large; an effect the other way counts as inactive or inconclusive.

Test [1] can be described thus: qHTS assay to identify small molecule antagonists of the glucocorticoid receptor (GR) signaling pathway - cell viability counter screen (AID 720693). Further: nearly all actives have a fitted effect of over 55% in size. Further: potency means the concentration at half of the fitted maximal effect.
The nature of test [2]: qHTS assay for identifying genotoxic compounds that show differential cytotoxicity against isogenic chicken DT40 cell lines with known DNA damage response pathways - wild type cell line (AID 743012). Further: nearly all actives have a fitted effect of over 60% in size. Further: potency means the concentration at half of the fitted maximal effect. The method in brief: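 First, wild type DT40 cells were plated at 300 per well and equilibrated about 0.5 h at 37 C/5% CO2. Next, compounds in DMSO were added and exposure lasted 40 h. Finally, CellTiter-Glo was added for 30 min at room temperature and luminescence recorded.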

Test [3] in a line: qHTS assay for identifying genotoxic compounds that show differential cytotoxicity against isogenic chicken DT40 cell lines with known DNA damage response pathways - Rev3 mutant cell line (AID 743014). Further: nearly all actives have a fitted effect of over 55% in size. Further: potency means the concentration at half of the fitted maximal effect.
Test [4] can be described thus: qHTS assay for identifying genotoxic compounds that show differential cytotoxicity against isogenic chicken DT40 cell lines with known DNA damage response pathways - Rad54/Ku70 mutant cell line (AID 743015). Further: nearly all actives have a fitted effect of over 60% in size. Further: potency means the concentration at half of the fitted maximal effect.
Test [5] is described as follows: qHTS assay to identify small molecule antagonists of the androgen receptor (AR) signaling pathway - cell viability counter screen (AID 743033; further: nearly all actives have a fitted effect of over 45% in size; further: potency means the concentration at half of the fitted maximal effect).
Test [6] addresses Androgen receptor (Homo sapiens) (UniProt P10275). Kind of test: qHTS assay to identify small molecule antagonists of the androgen receptor (AR) signaling pathway (AID 743035; active means well fitted inhibition curve with a large enough effect in the signal ratio in the repeat runs, not every such curve was filed as active; the % refers to the signal ratio; further: potency means the concentration at half of the fitted maximal effect). In a few lines: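 Beta-lactamase FRET read (2 h RT incubation with LiveBLAzer B/G) following 16 h of compound plus R1881 treatment of AR-UAS-bla HEK293 cells, which had been pre-incubated 4 h at 37C.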
For test [7] the target is unchanged. As to the kind of experiment: qHTS assay to identify small molecule agonists of the androgen receptor (AR) signaling pathway (AID 743036; active means well fitted activation curve with a large enough effect in the signal ratio in the repeat runs, with a control signal flat, not every such curve was filed as active; the % refers to the signal ratio). In a few lines: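 Screening used 2,000 AR-bla HEK293 cells per well, treated 16 h at 37C with test compounds in DMSO alongside positive and DMSO-only controls; beta-lactamase activity was then read by LiveBLAzer B/G FRET fluorescence after 2 h at room temperature.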

Test [8] shares this target. Kind of test: qHTS assay to identify small molecule agonists of the androgen receptor (AR) signaling pathway using the MDA cell line (AID 743040; further: nearly all actives have a fitted effect of over 20% in size; further: potency means the concentration at half of the fitted maximal effect). In a few lines:
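MDA-kb2 breast carcinoma cells stably carrying an MMTV-driven luciferase reporter (AR- and GR-responsive) were seeded and held 5 h at 37C, 0% CO2, then exposed to compounds in DMSO for 16 h. Luminescence was read 30 min after ONE-Glo addition.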

Test [9] has the same target. Kind of test: qHTS assay to identify small molecule antagonists of the androgen receptor (AR) signaling pathway using the MDA cell line (AID 743042; further: nearly all actives have a fitted effect of over 55% in size; further: potency means the concentration at half of the fitted maximal effect). In a few lines: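 MDA-kb2 cells (human breast carcinoma, stably carrying an MMTV-luciferase reporter responsive to AR and GR) were plated at 3,000 cells/well and preincubated 5 hr at 37C, then given compound plus R1881 agonist for 16 h. ONE-Glo luminescence was read.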

A short description of test [10]: qHTS assay to identify small molecule antagonists of the androgen receptor (AR) signaling pathway using the MDA cell line - cell viability counter screen (AID 743041; further: nearly all actives have a fitted effect of over 45% in size; further: potency means the concentration at half of the fitted maximal effect). The method in brief: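 MDA-kb2 AR-luc human breast carcinoma cells (MMTV-luciferase, AR/GR responsive) were treated with compounds plus R1881 agonist for 16 h at 37 °C. Viability was read as CellTiter-Fluor fluorescence in the same wells as the reporter assay.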

Androgen receptor (Homo sapiens), sequence (P10275 whole entry, looked up): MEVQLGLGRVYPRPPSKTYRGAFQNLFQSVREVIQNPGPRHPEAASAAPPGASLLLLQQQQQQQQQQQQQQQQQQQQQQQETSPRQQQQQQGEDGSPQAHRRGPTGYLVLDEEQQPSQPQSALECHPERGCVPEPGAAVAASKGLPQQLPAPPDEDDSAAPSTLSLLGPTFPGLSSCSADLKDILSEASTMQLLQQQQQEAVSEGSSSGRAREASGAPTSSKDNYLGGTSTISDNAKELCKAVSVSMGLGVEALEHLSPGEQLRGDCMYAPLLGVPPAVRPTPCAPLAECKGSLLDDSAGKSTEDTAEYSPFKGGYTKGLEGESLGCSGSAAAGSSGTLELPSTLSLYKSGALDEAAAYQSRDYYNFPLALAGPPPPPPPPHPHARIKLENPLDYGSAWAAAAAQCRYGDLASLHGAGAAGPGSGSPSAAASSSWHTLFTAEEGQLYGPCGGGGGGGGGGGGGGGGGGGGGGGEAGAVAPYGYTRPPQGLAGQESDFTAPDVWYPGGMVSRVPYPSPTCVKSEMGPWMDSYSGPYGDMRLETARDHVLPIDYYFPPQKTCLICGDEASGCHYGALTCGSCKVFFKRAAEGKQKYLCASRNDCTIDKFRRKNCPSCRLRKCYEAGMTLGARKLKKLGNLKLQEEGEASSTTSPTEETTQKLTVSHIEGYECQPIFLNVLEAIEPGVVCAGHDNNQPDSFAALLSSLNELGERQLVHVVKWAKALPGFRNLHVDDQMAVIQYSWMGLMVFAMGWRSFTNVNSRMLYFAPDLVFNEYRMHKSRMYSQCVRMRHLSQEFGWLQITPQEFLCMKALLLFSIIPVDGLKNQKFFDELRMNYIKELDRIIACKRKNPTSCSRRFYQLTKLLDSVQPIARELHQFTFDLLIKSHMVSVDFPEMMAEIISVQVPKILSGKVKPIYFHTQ

`CCCCCCCCCCCCOCCCN`: the Potency entry in test [1], in test [2], in [3], in test [4], in test [5] and in [6] was “inactive” in each case. The Potency result in [7], in test [8] and in test [9] was “inactive” each time.

As for `Clc1ccc(COC(Cn2ccnc2)c2ccc(Cl)cc2Cl)c(Cl)c1` (stereo unspecified), the Potency entry in test [1], in test [5], in test [8], in [10] and in [9] was “inactive” throughout. Moreover, the Potency is 10100 nM (active) in [2], 11400 nM (active) in test [3] and 10100 nM (active) in test [4].

Take `O=C(NOC[C@H](O)CO)c1ccc(F)c(F)c1Nc1ccc(I)cc1F`: the Potency entry in test [1], in [2], in [3], in test [4], in test [5] and in [8] was “inactive” throughout. Besides, the Potency result in test [10] was “inactive”.

For `CN=C1C=CC(=C(c2ccc(N(C)C)cc2)c2ccc(N(C)C)cc2)C=C1`, the Potency in test [1] is 7560 nM (active); in [2] it was 531 nM (active); in test [3], 1060 nM (active); in test [4], 750 nM (active); in [5] it was 535 nM (active); in test [10], 7500 nM (active). Also, the Potency in [9] was 3760 nM (active). In test [8], the Potency result is “inactive”.

For `CN1CCN(CCC=C2c3ccccc3Sc3ccc(S(=O)(=O)N(C)C)cc32)CC1`, the Potency entry in test [1], in [8] and in test [10] was “inactive” each time. Further, the Potency in [2] was 10600 nM (active); in [3] it was 13300 nM (active); in test [4], 16800 nM (active); in test [5] it was 23900 nM (active).

Regarding `CCC(=O)OCC(=O)[C@@]1(OC(=O)CC)[C@@H](C)C[C@H]2[C@@H]3CCC4=CC(=O)C=C[C@]4(C)[C@@]3(Cl)[C@@H](O)C[C@@]21C`, the Potency entry in [1], in [5], in [10] and in test [9] was “inactive” in each case. For the same compound, the Potency in test [2] is 13300 nM (active); in test [3] it was 15000 nM (active); in [4], 13300 nM (active); in test [8] it was 9.4 nM (active).

For `Cc1ncc(C[n+]2csc(CCOP(=O)(O)OP(=O)(O)O)c2C)c(N)n1`, the Potency entry in test [1], in test [2], in test [3], in [4], in test [5] and in test [6] was “inactive” throughout. Moreover, the Potency result in test [7], in test [8], in [10] and in test [9] was “inactive” each time.

In the case of `O=C(OC[C@H]1O[C@](O)(COC(=O)c2cccnc2)[C@@H](OC(=O)c2cccnc2)[C@@H]1OC(=O)c1cccnc1)c1cccnc1`, the Potency entry in [1], in test [2], in test [3], in test [4], in test [5] and in test [6] was “inactive” each time. Also, the Potency result in test [7], in test [8], in test [10] and in test [9] was “inactive” each time.

On to `CN[C@H]1CCc2cc(OC)c(OC)c(OC)c2-c2ccc(OC)c(=O)cc21`, for which the Potency result in test [1], in test [5], in test [8], in [10] and in test [9] was “inactive” each time. The Potency was 47.3 nM (active) in [2], 53.1 nM (active) in [3], 53.1 nM (active) in test [4] and 60.1 nM (active) in [6].

Turning to `CC(=O)O[C@H]1C[C@@]2(C)[C@@H](C[C@@H](O)[C@H]3[C@@]4(C)CC[C@@H](O)[C@@H](C)[C@@H]4CC[C@@]32C)/C1=C(\CCC=C(C)C)C(=O)O`, the Potency result in test [1], in test [2], in test [3], in [4], in test [5] and in test [6] was “inactive” throughout. For the same compound, the Potency entry in test [7], in test [8] and in test [9] was “inactive” in each case.

With `CC[N+](C)(C)Cc1ccccc1Br`, the Potency result in [1], in [2], in [3], in test [4], in test [5] and in test [6] was “inactive” throughout. In addition, the Potency result in test [8], in test [10] and in test [9] was “inactive” throughout.

Consider `O=C(Cc1cccs1)N[C@@H]1C(=O)N2C(C(=O)[O-])=C(C[n+]3ccccc3)CS[C@H]12`, for which the Potency result in test [1], in [2], in test [3], in test [4], in test [5] and in test [6] was “inactive” in each case. The Potency entry in test [7], in test [8], in [10] and in test [9] was “inactive” each time.

Turning to `CC(=O)O[C@H]1C(=O)[C@@]2(C)[C@H]([C@H](OC(=O)c3ccccc3)[C@]3(O)C[C@H](OC(=O)[C@H](O)[C@@H](NC(=O)c4ccccc4)c4ccccc4)C(C)=C1C3(C)C)[C@]1(OC(C)=O)CO[C@@H]1C[C@@H]2O`, the Potency result in test [1], in [8] and in test [9] was “inactive” in each case. Further, the Potency in test [2] is 10.6 nM (active); in test [3], 9.4 nM (active); in test [4] it was 13.3 nM (active); in [5] it was 952 nM (active); in test [6], 16.9 nM (active).

Turning to `CCOC(=O)CCC(=O)O[C@H]1[C@H](O[C@@H]2[C@@H](C)[C@H](O[C@H]3C[C@@](C)(OC)[C@@H](O)[C@H](C)O3)[C@@H](C)C(=O)O[C@H](CC)[C@@](C)(O)[C@H](O)[C@@H](C)C(=O)[C@H](C)C[C@@]2(C)O)O[C@H](C)C[C@@H]1N(C)C`, the Potency result in test [1], in test [2], in [3], in test [4], in test [5] and in test [6] was “inactive” throughout. In addition, the Potency result in test [7], in [8] and in test [9] was “inactive” each time.

For the compound `C#CCC(Cc1cnc2nc(N)nc(N)c2n1)c1ccc(C(=O)N[C@@H](CCC(=O)O)C(=O)O)cc1` (stereo partly specified), the Potency entry in test [1], in test [6], in test [8], in test [10] and in test [9] was “inactive” each time. The Potency in test [2] was 10.6 nM (active); in [3] it was 16.8 nM (active); in test [4], 23.7 nM (active); in test [5], 169 nM (active).

As for `CCCCOC(=O)C(=O)Nc1cccc(-c2nn[nH]n2)c1`, the Potency result in [1], in test [2], in test [3], in test [4], in test [5] and in test [6] was “inactive” throughout. Further, the Potency entry in [7], in test [8], in [10] and in [9] was “inactive” throughout.

For the compound `CCN(CC)c1ccc(C(=C2C=CC(=[N+](CC)CC)C=C2)c2ccccc2)cc1`, the Potency in test [1] is 1510 nM (active); in [2], 94.4 nM (active); in test [3], 106 nM (active); in [4], 106 nM (active); in test [5] it was 2390 nM (active); in test [10] it was 2660 nM (active). In addition, in [9], the Potency was 473 nM (active). The Potency result in test [8] is “inactive”.

With `C/C=C1\NC(=O)[C@H]2CSSCC/C=C/[C@H](CC(=O)N[C@H](C(C)C)C(=O)N2)OC(=O)C(C(C)C)NC1=O` (stereo partly specified), the Potency in [1] is 2390 nM (active); in test [2] it was 1.3 nM (active); in [3] it was 1.2 nM (active); in test [4] it was 1.7 nM (active); in test [5], 4770 nM (active); in [10] it was 7500 nM (active). Moreover, the Potency entry in [8] and in [9] was “inactive” in each case.
